Target: T1, Testis-specific serine/threonine-protein kinase 2 (Homo sapiens) (UniProt Q96PF2)
T1 sequence (whole entry): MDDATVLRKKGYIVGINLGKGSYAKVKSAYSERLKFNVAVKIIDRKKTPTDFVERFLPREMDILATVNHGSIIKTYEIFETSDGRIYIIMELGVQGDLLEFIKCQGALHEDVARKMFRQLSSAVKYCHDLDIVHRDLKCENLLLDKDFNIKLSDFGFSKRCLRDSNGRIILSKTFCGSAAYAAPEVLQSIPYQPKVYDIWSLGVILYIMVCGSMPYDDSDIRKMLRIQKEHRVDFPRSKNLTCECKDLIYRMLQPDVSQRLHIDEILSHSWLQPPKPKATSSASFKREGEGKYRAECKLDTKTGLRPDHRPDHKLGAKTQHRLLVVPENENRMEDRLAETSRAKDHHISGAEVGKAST
Settings: at 0.1 µM
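Also: values are mean inhibition of TSSK2 activity from the GSK PKIS profiling panel.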

| SMILES | inhibition |
| --- | --- |
| NC(=O)c1cc(-c2ccncc2)cc(-c2ccccc2)c1N | 2.4% |
| COc1cc2ncn(-c3cc(OCc4cccs4)c(C(N)=O)s3)c2cc1OC | 2.91% |
| COc1ccc(C2=C(N3CCc4ccccc43)C(=O)NC2=O)cc1 | 3.64% |
| NS(=O)(=O)c1ccc(N/N=C2\C(=O)Nc3ccc(C(=O)NCCCn4ccnc4)cc32)cc1 | 4.07% |
| O=C(Nc1n[nH]c2nc(-c3ccc(O)cc3)c(Br)cc12)C1CC1 | 3.73% |
| Clc1ccc(CNc2nccc(-c3cnn4ncccc34)n2)cc1 | 0.23% |
| CS(=O)(=O)CCNCc1ccc(-c2ccc3ncnc(Nc4ccc(OCc5ccccc5)c(Br)c4)c3c2)o1 | 1.22% |
| c1ccc(Oc2ccc(Nc3ncc(-c4ccccc4)o3)cc2)cc1 | 0.35% |
| Cc1ccc(NC(=O)c2ccoc2)cc1-c1ccc(C(=O)NCC2CC2)cc1 | 0.85% |
| C/C(Nc1ccc(S(N)(=O)=O)cc1)=C1/C(=O)Nc2ccccc21 | -0.65% |
| Fc1ccc(-c2c(-c3ccncc3)nc3n2CCS3)cc1 | 1.87% |
| O=C(Nc1ccc(Oc2ccc3[nH]c(NC(=O)c4ccccc4)nc3c2)cc1)Nc1cc(C(F)(F)F)ccc1F | 1.68% |
| O=C1NC(=O)C(c2cccc(Cl)c2)=C1Nc1ccc(Cl)c(C(=O)O)c1 | 3.03% |
| NS(=O)(=O)c1ccc(Nc2cc(-c3ccc(O)c(F)c3)n[nH]2)cc1 | -3.53% |
| COC(=O)Nc1nc2ccc(Sc3ccc(NC(=O)Nc4cc(C(F)(F)F)ccc4F)cc3)cc2[nH]1 | -0.2% |
| Cc1nnc(-c2ccc(C)c(-c3ccc(C(=O)NCc4ccc(Cl)cc4)cc3)c2)o1 | 1.65% |
| COc1ccc2ncn(-c3cc(O[C@H](C)c4ccccc4Cl)c(C(N)=O)s3)c2c1 | 0.96% |

| SMILES | inhibition |
| --- | --- |
| COc1cc(N2CCN(C(C)C)CC2)ccc1Nc1nc(Nc2ccc(F)cc2C(=O)NC[C@@H](O)CO)c2cc[nH]c2n1 | 15.7% |
| NS(=O)(=O)c1ccc(N/N=C2\C(=O)Nc3ccc(-c4cnco4)cc32)cc1 | 0.01% |
| CN1CCN(CCCNc2nc3ccc(Oc4ccc(NC(=O)Nc5cc(C(F)(F)F)ccc5F)cc4)cc3[nH]2)CC1 | -0.81% |
| Fc1ccc(-c2ncn(C3CCNCC3)c2-c2ccnc(Oc3ccc(Oc4ccccc4)cc3)n2)cc1 | 0.94% |
| COc1cc(Nc2ncc3c(C)nc(-c4cccc(Oc5ccccc5)c4)n3n2)cc(OC)c1OC | 1.01% |
| CCc1ccc(Oc2nccc(-c3c(-c4ccc(F)cc4)ncn3C3CCNCC3)n2)cc1 | 1.61% |
| Cc1ccc(C(=O)NC(C)C)cc1-c1ccc(C(=O)NCC2CC2)cc1 | -1.67% |
| COc1cccc(-n2cnc3c(N/N=C/c4ccncc4)ncnc32)c1 | 0.37% |
| Fc1ccc(-c2ncn(C3CCNCC3)c2-c2ccnc(Oc3ccc4c(c3)OCO4)n2)cc1 | 2.83% |
| O=C(NCC1CC1)c1ccc(-c2cccc(C(=O)NC3CC3)c2)cc1 | 0.33% |
| C#Cc1cccc(Nc2ncnc3ccc(OCCCCNCCS(C)(=O)=O)cc23)c1 | 2.32% |
| NCc1ccc(-n2c(-c3nonc3N)nc3cnccc32)cc1 | 3.06% |
| O=C(Nc1n[nH]c2cc(-c3ccccc3)ccc12)C1CC1 | 1.41% |
| CCS(=O)(=O)c1ccc(OC)c(Nc2ncc(-c3cccc(-c4ccccc4F)c3)o2)c1 | 0.42% |
| CNC(=O)c1cncc(/C=C/c2c(C)cccc2C)c1 | -0.04% |
| CCC(=O)Nc1ccc(C)c(-c2ccc(C(=O)NCC3CC3)cc2)c1 | 1.6% |
| c1ccc(-c2n[nH]cc2-c2ccnc(-c3ccc(OCCN4CCOCC4)cc3)c2)nc1 | -1.89% |

From ChEMBL document CHEMBL1961873, “Compounds: GSK PKIS; Assays: Nanosyn kinase panel” (2012)
